From the supplement of paper PMC10981050 come the findings set out here.

SMILES strings stand for the structures.

The test system of this test is MOLM14. In words: cell viability relative to vehicle control; higher = less cytotoxic. To be noted: 10 µM; SRSF2 genotype: SRSF2 P95H/wt. The essentials:
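Screening covered the Selleck bioactive, kinase and epigenetic probe libraries, less identity-inconsistent compounds, on CRISPR-edited mutant clones and isogenic wild-type clones of four leukaemia lines. Cells, at 2000 per well in 50 µL medium, received a single 10 µM acoustically dispensed dose. After 48 h the supernatant was removed and CellTiter-Glo luminescence was read. Viability was analysed in Genedata Screener as percent of the on-plate vehicle control.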
Usually cell viability stands for a read-out of living cells in per cent, often relative to untreated cells. Consider `COc1ccc2cc(C(=O)O)ccc2c1` [6-Methoxy-2-naphthoic acid], for which the cell viability was found to be 88.6%.
For the molecule `OC[C@H]1O[C@H](OCC2O[C@@H](O)[C@H](O)[C@@H](O)[C@@H]2O)[C@H](O)[C@@H](O)[C@H]1O` (some centres not stated) [Melibiose], the cell viability came to 101%.
In the case of `CNC(=O)c1ccc(-c2cnc3ncc(Cc4ccc5ncccc5c4)n3n2)cc1F` it was 103%; in that of `Nc1cc(C(Cl)=C(Cl)Cl)c(S(N)(=O)=O)cc1S(N)(=O)=O` [Clorsulon], 104%.
As to `C[C@H](CCC(=O)O)[C@H]1CC[C@H]2[C@@H]3C[C@H](O)[C@@H]4C[C@H](O)CC[C@]4(C)[C@H]3CC[C@]12C` [Hyodeoxycholic acid (HDCA)], the cell viability is 93.5%.
Consider `COc1ccc(C[C@@H]2c3cc(Oc4cc(C[C@@H]5c6cc(OC)c(OC)cc6CCN5C)ccc4O)c(OC)cc3CCN2C)cc1` [Neferine], for which the cell viability was found to be 106%.
Consider `CN1CC(O)c2cc(N=NC(N)=O)c(O)cc21` (configuration not stated) [Carbazochrome], for which the cell viability came out at 95.7%.
Regarding `COc1ccccc1N1CCN(CCN(C(=O)C2CCCCC2)c2ccccn2)CC1`, the cell viability worked out at 75.4%.
Turning to `CCCCCCCCCC[C@H](C(=O)O)[C@]1(C(=O)O)CCC(=O)O1` [Spiculisporic Acid], the cell viability was 98.8%.
For `COc1ncnc(NS(=O)(=O)c2ccc(N)cc2)c1OC` [Sulfadoxine (Sulphadoxine)], the cell viability was 95.4%.
As to `OCCc1ccc(O)c(O)c1` [Hydroxytyrosol], the cell viability stood at 97.5%.
Turning to `CNc1ccc([N+](=O)[O-])c(Nc2ccc3[nH]ncc3c2)n1`, the cell viability was determined as 18.1%.
As to `Cc1cc2c(F)c(Oc3ncnn4cc(OC[C@@H](C)O)c(C)c34)ccc2[nH]1`, the cell viability turned out to be 97.5%.
Take `Cc1nc(-c2ccc(OCC(C)C)c(C#N)c2)sc1C(=O)O` [Febuxostat (Uloric)]: the cell viability is 107%.
Under `COc1ccc(C(=O)CC(=O)c2ccc(C(C)(C)C)cc2)cc1` [Avobenzone (Parsol 1789)] stands 87.6%; under `Nc1ccc(Cl)cc1C(=O)C(F)(F)F` [4-Chloro-2-(trifluoroacetyl)aniline hydrochl], 105%; under `NC(=O)OCC(COC(N)=O)c1ccccc1` [Felbamate], 93.4%.
In the case of `O=C1CCC(N2C(=O)c3ccccc3C2=O)C(=O)N1` (configuration not stated) [Thalidomide] it was 87.5%.
Under `C[C@@]1(CO)C[C@@H](O)C[C@@]2(C)[C@@H]3CC[C@](C)([C@@H](O)CO)C=C3CC[C@H]12` [Kirenol] stands 107%.
Turning to `CCC[C@H](NC(=O)/C(C#N)=C/c1cccc(Br)n1)c1ccccc1` [Degrasyn (WP1130)], the cell viability amounted to 0.32%.
Regarding `O=C(Nc1ccccc1)N1CCN(c2nc(-c3ccccc3)ns2)CC1`, the cell viability stood at 90.5%.
Consider `CCCCCCCCCC=O` [Decyl aldehyde], for which the cell viability came out at 102%.
As for `CC1(C)CCC2(C(=O)O)CCC3=C(C(CCl)CC4C3(C)CCC3C4(C)CC(O)C(O)C3(C)C(=O)O)C2C1` (configuration not stated) [Senegenin], the cell viability was 100%.
Take `CS(=O)(=O)Nc1cc2occ(NC=O)c(=O)c2cc1Oc1ccccc1` [Iguratimod]: the cell viability turned out to be 99.1%.
Under `OC[C@H]1O[C@@H](Oc2cc(O)cc(/C=C/c3ccc(O[C@@H]4O[C@H](CO)[C@@H](O)[C@H](O)[C@H]4O)cc3O)c2)[C@H](O)[C@@H](O)[C@@H]1O` [Mulberroside A] stands 97.3%; under `Cc1ccc(Sc2ccccc2N2CCNCC2)c(C)c1`, 3.31%.
Take `Cc1cc(C(O)=C2C(=O)C(=O)N(CCCN3CCOCC3)C2c2ccncc2)ccc1OCc1ccccc1` (configuration not stated): the cell viability was 107%.
Under `CCCCCCNC(=O)n1cc(F)c(=O)[nH]c1=O` [Carmofur] stands 42.2%; under `COC(=O)C1=CO[C@@H](O[C@@H]2O[C@H](CO)[C@@H](O)[C@H](O)[C@H]2O)[C@@H]2[C@H](C)O[C@@H](O)C[C@H]12` [Morroniside], 88.1%.
For the molecule `Cn1cc(C2=C(c3cccc(N)c3)C(=O)NC2=O)c2ccccc21`, the cell viability was 59.8%.
Consider `COCC[n+]1c2c(n(Cc3cnccn3)c1C)C(=O)c1ccccc1C2=O` [YM155 (Sepantronium Bromide)], for which the cell viability was found to be 0.33%.
`CCOCc1nc2c(N)nc3ccccc3c2n1CC(C)(C)O` [Resiquimod]: the cell viability amounted to 97.1%.
On to `Cn1sc(=O)n(Cc2ccccc2)c1=O`, for which the cell viability was determined as 0.12%.
Under `O=C(CCCCCN1C(=O)c2cccc3cccc(c23)C1=O)NO` [Scriptaid] stands 0.6%; under `O=C(O)CNC(=O)c1ccccc1` [Hippuric acid], 98.4%; under `Cn1cc(-c2ccc3nnc(Sc4ccc5ncccc5c4)n3n2)cn1`, 98%.
Under `CS(=O)(=O)c1ccc(-c2cnc(NCc3ccco3)n3cnnc23)cc1` stands 100%.
